According to PubChem BioAssay (NCI):
This is part of a sample that, as a whole, favours compounds with a hit. Of some 79,000 tested, about 15% had one in any assay. Unmarked numbers belong to inactive results. Active and inactive are the calls of the source. Rule as the data show it: active = growth inhibition above about 70%; inactive = the rest. Residues, ends and D or L forms follow the SMILES beside them. *: point of attachment. Fmoc = O=C(OCC1c2ccccc2-c2ccccc21)*; Boc = CC(C)(C)OC(=O)*

Assay: NCI Yeast Anticancer Drug Screen. Data for the rad52 strain (AID 147);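 also: 0% = growth of vehicle-treated control cultures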
Details: S. cerevisiae rad52 mutant growth inhibition, active compounds read high
Procedure: Growth inhibition of yeast strains with defined genetic alterations is measured as a screen for potential anti-cancer activity. Selected strains with alterations in DNA damage repair or cell cycle control were exposed to compounds and growth inhibition was measured relative to vehicle treated controls. The strain used in this assay is rad52

Row | SMILES | growth inhibition (at 1.2 µM) | growth inhibition (at 3.7 µM) | growth inhibition (at 11.0 µM) | growth inhibition (at 33.0 µM) | growth inhibition (at 100.0 µM)
1 | O=C(O)/C=C\C(=O)Nc1ccc2c(c1)Cc1cc(Cl)ccc1-2 | -3% | -3% | -3% | 2% | 19%
2 | CC1=C(C)C(=O)C2=C(OCCO2)C1=O | -6% | -8% | 1% | 23% | 82% (active)
3 | CC(C)(C)OC(=O)NCCCCC(NC(=O)C(Cc1c[nH]c2ccccc12)NC(=O)OCC1c2ccccc2-c2ccccc21)C(=O)O (stereo not given) (Fmoc-Trp-Lys(Boc)-OH; configuration not given here) | -3% | 0% | -2% | 10% | 58%
4 | Cc1cc(Cl)ccc1NC(=O)/C(Cl)=C(/Cl)C(=O)O | 2% | 6% | 21% | 70% (active) | 99% (active)
5 | Oc1ccc(N=Nc2ccc(Cl)cc2)cc1 | 3% | 23% | 97% (active) | 98% (active) | 98% (active)
6 | Cc1ccccc1NC(=O)c1c(C)oc2c1C(=O)c1ccccc1C2=O | -7% | -6% | 3% | 17% | 69%
7 | COC(=O)/C(C#N)=C\NC(=S)C(N)=S | -6% | 24% | 86% (active) | 99% (active) | 98% (active)
8 | CCCCCc1c(CCCC)c(=O)[nH]c2cc(CNCC(OC)OC)ccc12 | 15% | 11% | 26% | 98% (active) | 94% (active)
